Source: PubChem BioAssay
Sampled rows, rich in hits. Any-hit rate of the full collection: about 7.2%.
A1 inh – inhibitors of the anti-apoptotic protein A1, read as caspase activation | MEF A1-2A-BIM cells, Caspase-Glo 3/7 luminescence, 3 h; percent of clofoctol response, vehicle zero | caspase activation, % (concentration not given with the values) | 0.066% of 330,000 active | AID 2462;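 active = over half of replicate activation scores above 10%, or exactly half above 10 with the replicate mean above 10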
VLA-4 inh – inhibition in a human VLA-4 binding assay | P13612 | inhibition, % (about 7 µM as worked out from the volumes in the protocol) | 0.2% of 330,000 active | VLA-4 expressing cells, ligand binding flow cytometry | AID 2557; in the data active = inhibition above about 50%
Mot1-301 SUMO – inhibitors of SUMOylation pathway: yeast Mot1-301 growth rescue; S. cerevisiae Mot1-301 growth rescue, ATP luminescence, 38.5C; percent above DMSO median, 100 means doubled; growth rescue, % at 18.8 µM; 1% of 320,000 active;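 active = every valid replicate shows activation above 250% relative to neutral control wells; inactive = the rest, any valid replicate at or below 250%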;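 also: OY570 slx delta 5 strain wells were the positive control but not used for scaling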
AHR activator – activates the human aryl hydrocarbon receptor; P35869; activation, % at 5 µM; AHR-responsive luciferase reporter cells, luminescence; 2.5% of 320,000 active; AID 2796; in the data active = activation above about 47%;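 also: 0% = vehicle wells and 100% = reference agonist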
Efflux pump mplx – blocks antifungal efflux pumps in multiplex yeast assay | S. cerevisiae Candida pump triplex, Nile Red efflux | inhibition, % at 10 µM | 0.44% of 330,000 active;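 active = plate passing quality check with inhibition over a set limit, or well fluorescence over plate mean plus 4 SD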;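 also: Nile Red retained in pooled yeast measured as flow cytometry median fluorescence; 0% = buffer negative control and 100% = Enniatin B positive control; higher means more Nile Red kept so more efflux inhibition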
ALR H2O2 inh – blocks human ALR sulfhydryl oxidase activity | P55789 | purified ALR, DTT oxidation, H2O2 HRP-luminol luminescence | inhibition, % (test concentration not listed) | 3.8% of 290,000 active;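 active = mean replicate inhibition above about 79%, with every replicate also reaching it, limit read from the data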
AHR act cf – confirmation of human aryl hydrocarbon receptor activators; shares compounds with AHR activator; human cells, AHR-responsive luciferase reporter, luminescence; activation, % at 9 µM; 87% of 2,300 active; AID 2845; in the data active = activation above about 49%;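 also: HepG2 hepatoma cells carrying a DRE-driven firefly luciferase reporter; 0% = vehicle wells and 100% = reference agonist wells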
PXR act counter – activates human PXR in AHR activator counter-screen; shares compounds with AHR activator; cell-based PXR reporter, luciferase luminescence; activation, % at 11.6 µM; 88% of 2,300 active; in the data active = activation above about 11%;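 also: human hepatoma DPX-2 cells expressing full-length human PXR; 0% = DMSO and 100% = reference agonist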
* hit, by the source's call; / = no result shown.

SMILES	A1 inh	VLA-4 inh	Mot1-301 SUMO	AHR activator	Efflux pump mplx	ALR H2O2 inh	AHR act cf	PXR act counter
c1ccc(-c2c3ccccc3nc3[nH]c4ccccc4c23)cc1	1	-18	-20	103*	0	-10	68*	32*
O=C(Nc1ccon1)c1cnc2sccn2c1=O	0	3	-14	139*	0	/	107*	/
Brc1ccc(-c2nc(-c3ccccc3)no2)o1	-5	-2	15	124*	0	19	148*	19*
COc1ccc(OC)c(NC(=O)CSc2nc(O)cc(=O)n2CC(C)C)c1	3	-4	-14	1	0	-6	/	/
Cc1[nH]c2ccccc2c1/C=C/C(=O)c1ccccc1	1	-470	-20	129*	0	-1	123*	73*
CC(C)CNC(=S)NC(=O)c1ccc(Cl)cc1Cl	-1	4	24	4	0	0	/	/
Cc1cccc(NC2=C(NC(=O)c3ccccc3)C(=O)c3ccccc3C2=O)c1	0	-14	13	106*	0	-7	103*	124*
CC(C)(C)c1nnc2sc(SCC(=O)c3ccc(Cl)cc3)nn2c1=O	0	2	-13	6	0	/	/	/
Oc1[nH]c2ccccc2c1N=Nc1c(F)c(F)c(Cl)c(F)c1F	-2	4	-3	11	0	-4	/	/
COCCCNC(=O)C1=CCN(S(=O)(=O)c2ccc(C)cc2)CC1	1	-6	-15	0	0	10	/	/
COc1ccc(-c2cn(-c3ccc(C)c(Cl)c3)c(=S)[nH]2)cc1OC	-1	11	-4	12	1	/	/	/
c1coc(C2Nc3ccccc3C3OCCC23)c1 (centres undefined)	0	7	-15	-1	0	-3	/	/
O=C(COC(=O)c1n[nH]c2ccccc12)NCCc1ccccc1	0	-3	-15	98*	0	/	91*	19*
Cn1c(=O)c2c(nc(N/N=C3\CCCc4ccccc43)n2Cc2ccc(F)cc2)n(C)c1=O	0	0	-18	95*	0	-3	89*	40*
CN(C(=O)c1ccc(S(=O)(=O)N2CCCC2)cc1)C1CCS(=O)(=O)C1 (centres undefined)	0	4	4	-1	0	-2	/	/
COc1ccc(NC(=S)N(CCc2c(C)[nH]c3ccc(C)cc23)Cc2ccco2)cc1	0	-22	3	100*	0	5	84*	111*
O=c1c[n+]([O-])c2ccccc2n1OCc1c(F)cccc1F	0	0	-17	80*	0	0	92*	43*
Cn1nc(-c2ccc(Cl)cc2)c2cc(C(=O)N3CCN(c4ccccc4)CC3)sc21	2	20	100	101*	0	29	74*	34*
Cc1ccc(C(OCC(O)CNC(CO)C(O)c2ccc([N+](=O)[O-])cc2)c2ccccc2)cc1 (centres undefined)	0	4	4	-1	0	4	/	/
CN1CCN(S(=O)(=O)c2cccc(C(=O)Nc3ccccc3N3CCCC3)c2)CC1	0	5	124	2	0	49	/	/
COc1cc(CO)ccc1OCc1nnnn1-c1ccc(C)cc1	0	-1	20	4	0	-5	/	/
COc1cc(OC)cc(C(=O)Nc2nc3ccccc3[nH]2)c1	-3	6	/	39	0	6	/	/
CCn1c2ccccc2c2nc3cc(OC)c(OC)cc3nc21	-6	0	5	115*	0	-6	96*	63*
COc1cc(OC)cc(-c2nc3ccccc3s2)c1	-7	2	11	90*	0	-3	107*	11*
COc1cc(N)c(Cl)cc1NC(=O)c1ccccc1	0	-11	0	94*	0	75	117*	15*
O=C(Nc1ccccc1N1CCCC1)c1ccc([N+](=O)[O-])cc1Cl	1	6	-11	91*	0	27	87*	212*
Clc1ccc(-c2nc(/C=N/N3CCOCC3)c3ccccn23)cc1	-1	-20	/	90*	0	50	78*	25*
